Experimental data from ChEMBL document CHEMBL5606460, “ASAP - DENV-2 NS2B-NS3 protease fluorescence single point” (2024).
About 110 (5.5%) of roughly 2,000 compounds showed an effect of 50% or more. This is one part of a sample in which strong results are shown more often than they occur.

Molecular target: Genome polyprotein (dengue virus type 2) (UniProt P29990)
[1] = Thailand/16681/1984, Concentration 25.0 uM, Number of replicates 1.0

Cc1cc(CO)c2cccc(Cc3ccccc3C(=O)NCCc3ncc[nH]3)c2n1
inhibition (Thailand/16681/1984, Concentration 49.95 uM, Number of replicates 2.0, Standard deviation 0.3032711887954129 %): 14.1%
inhibition (Thailand/16681/1984, Concentration 99.9 uM, Number of replicates 2.0, Standard deviation 0.18110062477906652 %): 34.2%

Cc1cc(CO)c2cccc(CC(=O)NCc3ccc(C(N)=O)cc3)c2n1
inhibition (Thailand/16681/1984, Concentration 49.95 uM, Number of replicates 2.0, Standard deviation 0.824600056542549 %): -4.43%
inhibition (Thailand/16681/1984, Concentration 99.9 uM, Number of replicates 2.0, Standard deviation 0.5940444883081935 %): 2.19%

Cc1cc(N)cc(CNC(=O)Cc2cccc3c(CO)cc(C)nc23)c1
inhibition (Thailand/16681/1984, Concentration 49.95 uM, Number of replicates 2.0, Standard deviation 0.21775017554498763 %): 39.7%
inhibition (Thailand/16681/1984, Concentration 99.9 uM, Number of replicates 2.0, Standard deviation 1.7887257377938661 %): 61.7%

Cc1cc(N)cc(CNC(=O)c2cccc(Cc3cccc4c(CO)cc(C)nc34)c2)c1
inhibition (Thailand/16681/1984, Concentration 49.95 uM, Number of replicates 2.0, Standard deviation 0.2659014326821377 %): 29.9%
inhibition (Thailand/16681/1984, Concentration 99.9 uM, Number of replicates 2.0, Standard deviation 1.3431613936290656 %): 54.9%

Cc1cc(CO)c2cccc(Cc3cccc(C(=O)NCCc4ncc[nH]4)c3)c2n1
inhibition (Thailand/16681/1984, Concentration 49.95 uM, Number of replicates 2.0, Standard deviation 2.0725920117726813 %): -4.03%
inhibition (Thailand/16681/1984, Concentration 99.9 uM, Number of replicates 2.0, Standard deviation 0.8997522707097182 %): 1.59%

Cc1cc(CO)c2cccc(CC(=O)NCCc3ncc[nH]3)c2n1
inhibition (Thailand/16681/1984, Concentration 49.95 uM, Number of replicates 2.0, Standard deviation 0.7345959673097169 %): 39.1%
inhibition (Thailand/16681/1984, Concentration 99.9 uM, Number of replicates 2.0, Standard deviation 0.015925439590932376 %): 77.7%

CSCC[C@H](NC(=O)OC(C)(C)C)C(=O)N1CCC[C@H]1C(=O)Nc1ccc(CN)cc1
inhibition (Thailand/16681/1984, Concentration 49.5 uM, Number of replicates 2.0, Standard deviation 0.5873455681071067 %): 0.345%
inhibition (Thailand/16681/1984, Concentration 99.01 uM, Number of replicates 2.0, Standard deviation 0.9875045381203101 %): 1.56%
inhibition (Thailand/16681/1984, Concentration 198.0 uM, Number of replicates 2.0, Standard deviation 0.49996007837732465 %): 2.5%

CCc1nc(CNC(=O)[C@]2(c3ccc(F)cc3)CCCNC2)n[nH]1
inhibition (Thailand/16681/1984, Concentration 49.5 uM, Number of replicates 2.0, Standard deviation 0.49799700461423274 %): -1.23%
inhibition (Thailand/16681/1984, Concentration 99.01 uM, Number of replicates 2.0, Standard deviation 0.6482125452450617 %): -1.25%
inhibition (Thailand/16681/1984, Concentration 198.0 uM, Number of replicates 2.0, Standard deviation 1.0139545093997464 %): -1.41%

O=Cc1ccc(N2CCC(C(=O)NCc3ccccc3Br)CC2)cc1
inhibition [1]: 12.3%

O=Cc1ccc(N2CCC(C(=O)NCc3ccc4ccccc4n3)CC2)cc1
inhibition [1]: 12.8%

Cc1nc(C2CCN(Cc3c[nH]c4ccccc34)CC2)sc1C(=O)O
inhibition (Thailand/16681/1984, Concentration 49.5 uM, Number of replicates 2.0, Standard deviation 2.532196482700825 %): -7.37%
inhibition (Thailand/16681/1984, Concentration 99.01 uM, Number of replicates 2.0, Standard deviation 0.1962596660766768 %): -5.26%
inhibition (Thailand/16681/1984, Concentration 198.0 uM, Number of replicates 2.0, Standard deviation 1.7247831523377455 %): -1.52%

COC(=O)c1cncc(C(=O)Nc2ccncc2C)c1
inhibition (Thailand/16681/1984, Concentration 49.5 uM, Number of replicates 2.0, Standard deviation 6.3209660189886 %): 2.4%
inhibition (Thailand/16681/1984, Concentration 99.01 uM, Number of replicates 2.0, Standard deviation 0.9582277355643998 %): -1.8%
inhibition (Thailand/16681/1984, Concentration 198.0 uM, Number of replicates 2.0, Standard deviation 0.7051109593221626 %): -2.38%

Cc1cc(S(=O)(=O)NCCNC(=O)c2ccc(O)c(NC(=O)c3ccncc3F)c2C)c(C)s1
inhibition (Thailand/16681/1984, Concentration 49.5 uM, Number of replicates 2.0, Standard deviation 0.0696651159595359 %): -1.95%
inhibition (Thailand/16681/1984, Concentration 99.01 uM, Number of replicates 2.0, Standard deviation 0.12517951182523615 %): -1.5%
inhibition (Thailand/16681/1984, Concentration 198.0 uM, Number of replicates 2.0, Standard deviation 0.5034395957498385 %): 0.045%

COc1ccc(CN(C)C(=O)C2CCN(c3ccc(C=O)cc3)CC2)c(OC)c1
inhibition [1]: 14%

NC(=O)c1c(NC(=O)C2CCN(c3ccc(C=O)cc3)CC2)sc2c1CCCC2
inhibition [1]: 38.6%

CCn1cc(S(=O)(=O)Nc2ccc(Cl)cc2C(=O)NC)cn1
inhibition (Thailand/16681/1984, Concentration 49.5 uM, Number of replicates 2.0, Standard deviation 0.5029835247021022 %): -6.21%

C[C@@H](c1ccccc1)N(C(=O)C1CCN(c2ccc(C=O)cc2)CC1)[C@@H](C)c1ccccc1
inhibition [1]: 15.2%

CC1(C)Cc2sc(NC(=O)Cc3ccc(S(N)(=O)=O)cc3)c(C#N)c2CN1CC1CCCCC1
inhibition (Thailand/16681/1984, Concentration 49.5 uM, Number of replicates 2.0, Standard deviation 0.009484052439315419 %): 8.25%
inhibition (Thailand/16681/1984, Concentration 99.01 uM, Number of replicates 2.0, Standard deviation 0.7150155530159198 %): 14.5%
inhibition (Thailand/16681/1984, Concentration 198.0 uM, Number of replicates 2.0, Standard deviation 0.2762742778628508 %): 23.9%

Cc1cc(CO)c2cccc(Cc3ccccc3C(=O)NCc3ccc(S(N)(=O)=O)cc3)c2n1
inhibition (Thailand/16681/1984, Concentration 49.95 uM, Number of replicates 2.0, Standard deviation 1.5695359944911405 %): 4.94%
inhibition (Thailand/16681/1984, Concentration 99.9 uM, Number of replicates 2.0, Standard deviation 2.135114838489864 %): 9.8%

Cc1cc(CO)c2cccc(Cc3ccccc3C(=O)NCc3sccc3C)c2n1
inhibition (Thailand/16681/1984, Concentration 49.95 uM, Number of replicates 2.0, Standard deviation 0.661878407993628 %): 1.17%
inhibition (Thailand/16681/1984, Concentration 99.9 uM, Number of replicates 2.0, Standard deviation 2.367239112425795 %): 7.83%

Cc1cc(CO)c2cccc(Cc3ccccc3C(=O)NCc3ccc(C(N)=O)cc3)c2n1
inhibition (Thailand/16681/1984, Concentration 49.95 uM, Number of replicates 2.0, Standard deviation 0.2888981019288338 %): 2.07%
inhibition (Thailand/16681/1984, Concentration 99.9 uM, Number of replicates 2.0, Standard deviation 0.18972386998439544 %): 5.84%

Cc1cc(CO)c2cccc(CC(=O)NCc3sccc3C)c2n1
inhibition (Thailand/16681/1984, Concentration 49.95 uM, Number of replicates 2.0, Standard deviation 0.3413314788746907 %): 44%
inhibition (Thailand/16681/1984, Concentration 99.9 uM, Number of replicates 2.0, Standard deviation 0.321257440691134 %): 63.7%

Cc1cc(N)cc(CNC(=O)c2ccccc2Cc2cccc3c(CO)cc(C)nc23)c1
inhibition (Thailand/16681/1984, Concentration 49.95 uM, Number of replicates 2.0, Standard deviation 1.0161746789387547 %): 47.1%
inhibition (Thailand/16681/1984, Concentration 99.9 uM, Number of replicates 2.0, Standard deviation 1.7549489162224476 %): 74.7%

Cc1cc(CO)c2cccc(Cc3cccc(C(=O)NCc4sccc4C)c3)c2n1
inhibition (Thailand/16681/1984, Concentration 49.95 uM, Number of replicates 2.0, Standard deviation 0.7466793423372446 %): 1.25%
inhibition (Thailand/16681/1984, Concentration 99.9 uM, Number of replicates 2.0, Standard deviation 0.16169689007422708 %): 23.8%
